Here are results for eight compounds from PubChem BioAssay (NCI).

Some test systems named below: NCI-H23 lung; NCI-H226 lung; NCI-H322M lung; HOP-62 NSCLC; NCI-H460 lung; HOP-92 NSCLC; NCI-H522 lung; A549/ATCC NSCLC; 786-0 renal; COLO 205 colon; DU-145 prostate; K-562 leukemia; MALME-3M melanoma; MDA-MB-231 breast; RXF 393 renal; SF-268 CNS; SF-295 CNS; SF-539 CNS; UACC-257 melanoma; M14 melanoma.
What all share (assay): NCI-60 one-dose screen, 48 h (100 = growth as untreated, 0 = no growth, -100 = all killed)
Holding throughout (settings): 10 µM unless noted

About 83,000 compounds went through this panel and 20% of them were active in at least one assay; those are over-represented in the sample as a whole.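 Values shown are percent growth following 48 h exposure of cells in 96-well plates to a single concentration of compound; below 10 was considered active.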 Values without a mark were called inactive. The source made the active and inactive calls.

In the case of `CC(CN)[C@@H]1CC[C@]2(CO)CC[C@]3(C)[C@H](CC[C@@H]4[C@@]5(C)CCC(N)C(C)(C)[C@@H]5CC[C@]43C)[C@@H]12` (stereo not given in full), the growth is -29.1% (active) in the test on NCI-H23 lung; 85.2% in the test with NCI-H226 lung; 48.8% in the test with NCI-H322M lung; -48.1% (active) in the test on HOP-62 NSCLC; -80% (active) with NCI-H460 lung; 70.9% in the test on HOP-92 NSCLC. Moreover, the growth in the test on NCI-H522 lung was -50.4% (active); in the test with A549/ATCC NSCLC, -89.3% (active); with 786-0 renal, -63.1% (active); in the test with COLO 205 colon, 32.8%; with DU-145 prostate, -87.9% (active); with K-562 leukemia, -55.8% (active). For the same compound, the growth was 74.2% in the test on MALME-3M melanoma; -68.5% (active) in the test with MDA-MB-231 breast; 53.1% with RXF 393 renal; -60.9% (active) in the test with SF-268 CNS; 56.9% in the test with SF-295 CNS; 42.2% in the test with SF-539 CNS. Further, the figures for the growth with UACC-257 melanoma and in the test on M14 melanoma were 78.1% and 11.8%, respectively.

With `COc1cccc(OC)c1Oc1c(-c2nc3ccccc3s2)c(C)nn1-c1ccccc1`, the growth with NCI-H23 lung was 74.4%; with NCI-H226 lung, 79.9%; with NCI-H322M lung it was 65.6%; in the test with HOP-62 NSCLC, 70.4%; with NCI-H460 lung, 78.8%; with HOP-92 NSCLC it was 62.2%. The growth in the test with NCI-H522 lung is 68.3%; in the test with A549/ATCC NSCLC, 67.4%; in the test with 786-0 renal, 91.4%; in the test on COLO 205 colon, 98.4%; in the test on DU-145 prostate, 79.4%; with K-562 leukemia, 61%. In addition, the growth in the test with MALME-3M melanoma was 81.7%; with MDA-MB-231 breast it was 76.4%; in the test on RXF 393 renal it was 67.9%; in the test on SF-268 CNS, 77.1%; in the test with SF-295 CNS, 69.4%; in the test on SF-539 CNS, 92%. Moreover, the growth in the test with UACC-257 melanoma was 92.4%; in the test on M14 melanoma it was 72.3%.

Take `CS(=O)(=O)Cc1cnc(C2OCCO2)s1`: the growth in the test on NCI-H23 lung is 107%; with NCI-H226 lung, 96.4%; in the test on NCI-H322M lung, 100%; in the test with HOP-62 NSCLC, 113%; with NCI-H460 lung it was 112%; in the test with HOP-92 NSCLC, 82.4%. Further, the growth was 88.7% with NCI-H522 lung; 94.8% with A549/ATCC NSCLC; 104% in the test with 786-0 renal; 116% in the test on COLO 205 colon; 106% in the test with DU-145 prostate; 125% with K-562 leukemia. The growth in the test on MALME-3M melanoma is 92.7%; in the test with MDA-MB-231 breast, 109%; in the test on RXF 393 renal, 116%; in the test on SF-268 CNS, 93.1%; in the test on SF-295 CNS it was 98%; in the test on SF-539 CNS it was 94.7%. Moreover, the results for the growth in the test on UACC-257 melanoma and with M14 melanoma were 98.8% and 99.9%, respectively.

For `CN1CCN(Cc2cc(NC(=O)c3cccc(C#Cc4cccc5[nH]nc(N)c45)c3)cc(C(F)(F)F)c2)CC1`, the growth with NCI-H23 lung was 41.3%; in the test with NCI-H226 lung, 24.6%; with NCI-H322M lung, 35.9%; in the test with HOP-62 NSCLC it was 42.4%; in the test with NCI-H460 lung, -20.9% (active); in the test with HOP-92 NSCLC it was -28.4% (active). The growth in the test with NCI-H522 lung is 20.9%; in the test on A549/ATCC NSCLC it was 27.9%; in the test on 786-0 renal, 24.9%; with COLO 205 colon, -35.3% (active); in the test on DU-145 prostate it was 33.9%; with K-562 leukemia, -42.3% (active). For the same compound, the growth in the test on MALME-3M melanoma was -54.7% (active); in the test with MDA-MB-231 breast, -31% (active); with RXF 393 renal it was -9.77% (active); in the test on SF-268 CNS, 40.5%; in the test on SF-295 CNS, 26.3%; in the test with SF-539 CNS, -55.6% (active). Besides, the growth is 57.8% in the test with UACC-257 melanoma and -53.1% (active) with M14 melanoma.

Consider `COc1ccc(Cc2nnc(Nc3nc4ccccc4s3)s2)cc1`, for which the growth in the test on NCI-H23 lung is 93%; in the test with NCI-H226 lung, 98.3%; in the test on NCI-H322M lung, 89.1%; with HOP-62 NSCLC, 108%; with NCI-H460 lung it was 102%; with HOP-92 NSCLC, 85%. Moreover, the growth with NCI-H522 lung is 100%; in the test on A549/ATCC NSCLC it was 99.4%; with 786-0 renal, 98.1%; with COLO 205 colon, 111%; in the test on DU-145 prostate, 109%; with K-562 leukemia, 64.8%. Besides, the growth in the test with MALME-3M melanoma was 100%; with MDA-MB-231 breast it was 98%; in the test on RXF 393 renal it was 97.8%; in the test with SF-268 CNS it was 103%; with SF-295 CNS, 92.9%; with SF-539 CNS, 93.9%. Moreover, the growth in the test with UACC-257 melanoma is 99.9%; with M14 melanoma it was 102%.

For `Cc1cccc(-n2c(C)nc3ccc(N4CCCNC4=O)cc3c2=O)c1`, the growth in the test on NCI-H23 lung was 98.5%; in the test with NCI-H226 lung, 96.5%; with NCI-H322M lung, 103%; with HOP-62 NSCLC, 101%; with NCI-H460 lung, 112%; in the test on HOP-92 NSCLC it was 95.1%. Further, the growth in the test with NCI-H522 lung was 96.4%; in the test on A549/ATCC NSCLC, 102%; with 786-0 renal it was 102%; in the test on COLO 205 colon, 105%; in the test with DU-145 prostate, 109%; in the test on K-562 leukemia it was 102%. In addition, the growth in the test on MALME-3M melanoma was 102%; in the test on MDA-MB-231 breast, 106%; in the test with RXF 393 renal it was 116%; with SF-268 CNS, 105%; with SF-295 CNS, 101%; in the test with SF-539 CNS, 91.9%. Further, the growth in the test with UACC-257 melanoma was 105%; in the test on M14 melanoma, 102%.

Regarding `N#Cc1nc2c(S(=O)(=O)c3ccccc3)c(N)n(Cc3cccnc3)c2nc1C#N`, the growth is 88.5% with NCI-H23 lung; 97.7% in the test on NCI-H226 lung; 91.7% with NCI-H322M lung; -8.31% (active) in the test on HOP-62 NSCLC; 113% in the test with NCI-H460 lung; -14.8% (active) with HOP-92 NSCLC. In addition, the growth in the test with NCI-H522 lung is 46.8%; in the test with A549/ATCC NSCLC, 90.1%; with 786-0 renal, 106%; with COLO 205 colon, 92.3%; in the test with DU-145 prostate it was 90.6%; in the test with K-562 leukemia, 51.6%. Moreover, the growth with MALME-3M melanoma was 78.1%; in the test on MDA-MB-231 breast, 84.7%; with RXF 393 renal, 59.7%; with SF-268 CNS, 52.2%; with SF-295 CNS, 92.7%; in the test with SF-539 CNS, 58.7%. Moreover, the growth in the test with UACC-257 melanoma is 80.3%; in the test on M14 melanoma, 142%.

For the compound `CCOC(=O)C1=C(c2ccccc2)N=c2s/c(=C/c3ccc(Br)cc3)c(=O)n2C1c1ccc(O)cc1` (stereo not given), the growth in the test with NCI-H23 lung is 95.4%; in the test on NCI-H226 lung, 86.6%; in the test on NCI-H322M lung, 91.9%; in the test with HOP-62 NSCLC, 105%; in the test on NCI-H460 lung, 94.1%; in the test with HOP-92 NSCLC, 71.2%. The growth in the test with NCI-H522 lung is 87.9%; with A549/ATCC NSCLC, 80.2%; in the test on 786-0 renal it was 77.4%; in the test with COLO 205 colon, 118%; with DU-145 prostate it was 95.5%; in the test with K-562 leukemia, 77.6%. Moreover, the growth in the test with MALME-3M melanoma is 94.3%; in the test on MDA-MB-231 breast it was 81.6%; in the test with RXF 393 renal it was 102%; in the test with SF-268 CNS it was 83.8%; with SF-295 CNS, 95.6%; in the test with SF-539 CNS it was 97.9%. The growth was 86.9% with UACC-257 melanoma and 87.2% with M14 melanoma.
